SMILES strings stand for the structures. Calls of active or inactive are those of the source. Calls come from the whole dose curve; as a rule, active = well fitted curve in the direction sought with a large enough effect in the repeat runs; inconclusive = weak or mixed curves; inactive = flat fitted curve, though single readings scatter.

This test in a line: qHTS assay to test for compound auto fluorescence at 590 nm (red) in HEK293 cells (AID 720679). The note with it: red autofluorescence 540/590 nm; series mostly up to 91.3 µM. An excerpt:
National Center for Advancing Translational Sciences [NCATS]
NIH Chemical Genomics Center [NCGC]
U.S. Environmental Protection Agency [EPA]
National Institutes of Environmental Health Sciences [NIEHS]
National Toxicology Program [NTP]
U.S. Food and Drug Administration [FDA]
Compound auto fluorescence often interferes with screening of the compound library against various biological targets and signaling pathways. Some of these compounds may have fluorophoric properties. Such properties may interfere with the assay outputs resulting in false positives and/or negatives. To decrease such complications and ensure the compound activities are relevant in terms of biological response, the Tox21 10K compound library was screened for auto fluorescence.
From the fluorophores used as reporter signals in our screening assays, the auto fluorescence equivalencies of compounds against three fluorophores have been evaluated: Triamterene, Fluorescein and Rose Bengal sodium for blue, green and red fluorescence, respectively. The fluorescence intensities were measured using Excitation/Emission wavelengths at 405/460nm, 485/535nm and 540/590nm for blue, green and red labels, respectively. This assay includes the red fluorescence data.
Tox21 Assay Protocol Summary:
2,000 HEK293 cells in 5 uL of culture medium containing 10% dialyzed FBS per well were dispensed into black wall/clear bottom 1536-well plates using a Multidrop Combi Dispenser (Thermo Scientific). The assay plates were incubated for 4-5 hr at 37C to allow cell attachment to the well bottom, followed by the transfer of 23 nL compound or DMSO vehicle by a pintool work station (Kalypsys, San Diego, CA). After the assay plates were incubated overnight at 37C and 5% CO2, fluorescence intensities in the assay plates were measured by an Envision (PerkinElmer, Shelton, CT) plate reader using three labels for measuring blue, green and red fluorescence at […] 460, 535 and 590nm respectively.
(In qHTS, concentration-response curves come from the screen itself.)
Regarding `ClCC(Cl)CCl`, the outcome was inactive.

For `COP(=S)(OC)SCn1nnc2ccccc2c1=O`, the call was inactive.

As to `N#Cc1c(Cl)c(Cl)c(Cl)c(C#N)c1Cl`, the compound was called inactive.

Regarding `CC(C)(O)C(=O)Nc1ccc([N+](=O)[O-])c(C(F)(F)F)c1`, the result was inactive.

For `CCC/C=N/O`, the call was inactive.

Take `N#Cc1nn(-c2c(Cl)cc(C(F)(F)F)cc2Cl)c(N)c1S(=O)C(F)(F)F` (stereo not given): the result was inactive.

On to `Cc1cccc(N=Nc2ccc(N(C)C)cc2)c1`, for which the call was inactive.

On to `CCCCCCCCCC(CC)c1ccc(S(=O)(=O)O)cc1` (stereo not given), for which the call was inactive.

For the compound `CC(C)Nc1nc(Cl)nc(NC(C)C)n1`, the outcome was inactive.

With `CC(C)COC(=O)c1ccccc1C(=O)OCC(C)C`, the compound was called inactive.

With `CS(=O)(=O)NC(=O)c1cc(Oc2ccc(C(F)(F)F)cc2Cl)ccc1[N+](=O)[O-]`, the compound was classed as inactive.

`CC(C)=CC1C(C(=O)OCc2cccc(Oc3ccccc3)c2)C1(C)C` (stereo not given): the compound was classed as inactive.

On to `CCC[CH2][Sn]([Cl])([Cl])[CH2]CCC`, for which the compound was called inactive.

Consider `C[C@]12CCC(=O)C=C1CC[C@@H]1[C@@H]2CC[C@@]2(C)[C@H]1CC[C@]2(C)O`, for which the call was inactive.

With `O=C1C(Cl)=C(Cl)C(=O)c2ccccc21`, the compound was called inactive.

For `S=c1[nH]c2ccccc2[nH]1`, the compound was called inactive.

`O=C(O)c1nn(Cc2ccc(Cl)cc2Cl)c2ccccc12`: the outcome was inactive.

With `O=C1Nc2ccc(Cl)cc2C(c2ccccc2)=NC1O` (stereo not given), the call was inactive.

Take `c1ccc(C2CO2)cc1` (stereo not given): the outcome was inactive.

On to `C=CC(=O)OCC(CC)(COC(=O)C=C)COC(=O)C=C`, for which the compound was called inactive.

On to `CCNCC`, for which the outcome was inactive.

As for `CCOC(=O)c1ccccc1N`, the call was inactive.

In the case of `CC[n+]1c(-c2ccccc2)c2cc(N)ccc2c2ccc(N)cc21`, the compound was classed as inactive.

For the compound `CC(O)CN(CC(C)O)CC(C)O` (stereo not given), the compound was called inactive.

As to `Clc1ccc(C(Cl)(Cl)Cl)cc1`, the result was inactive.

`CC1CC(=O)O1` (stereo not given): the call was inactive.

For the compound `C=C(C)C#N`, the outcome was inactive.

On to `CNC(=S)S`, for which the compound was called inactive.

Turning to `Brc1ccc(Br)cc1`, the outcome was inactive.

Turning to `O=[N+]([O-])/N=C1\NCCN1Cc1ccc(Cl)nc1`, the result was inactive.

`O=C(O)CF`: the compound was called inactive.

As to `CSc1nc(NC(C)C)nc(NC(C)C)n1`, the compound was called inactive.

As for `NC(=O)CN1CCCC1=O`, the outcome was inactive.

For the compound `CCC[CH2][Sn]([Cl])([CH2]CCC)[CH2]CCC`, the compound was called inactive.

In the case of `Cn1c(-c2ccccc2)cc(-c2ccccc2)[n+]1C`, the compound was called inactive.

Take `CCCCCCCCCCCCCl`: the compound was classed as inactive.

As to `CN(C)c1nc(=O)n(C2CCCCC2)c(=O)n1C`, the compound was called inactive.

As for `C=CC(Cl)CCl` (stereo not given), the compound was called inactive.

Turning to `CCNc1nc(Cl)nc(NC(C)(C)C#N)n1`, the compound was called inactive.

With `CC1(C)Cc2cccc(O)c2O1`, the compound was called inactive.

Values taken from PubChem BioAssay (Tox21).
